This passage reports GI50 results from ChEMBL document CHEMBL1201862, “PubChem BioAssay data set” (2004).

Out of some 55,000 sequences screened, about 2,500 (4.5%) were called active. Rule as the data show it: active = GI50 up to about 1.1 µM and inactive = higher. These entries were drawn from the full list. Measured potencies and affinities stand elsewhere.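 Assay format: 96-well plates, 48-hour exposure. GI50 marks 50% less growth.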

The experiment has as its system EKVX. The experiment in a line: NCI tumour cell line growth inhibition, 48 h.
As to “[Bis(aminomethyl)pentamethylenesilane]dichloropaltinum(II), CHEMBL2146202”, the GI50 was found to be 18.2 µM.
The substance “[Bis(aminomethyl)ethylmethylsilane]tetrachloroplatinum(IV), CHEMBL2146192” returned a GI50 of 29.6 µM.
In the case of “[Bis(aminomethyl)tetramethylenesilane]tetrachloropaltinum(IV), CHEMBL2146189”, the GI50 came out at 40.9 µM.
The result for “[Bis(aminomethyl)tetramethylenesilane]dichloropaltinum(II), CHEMBL2146205” reads 55.6 µM; that for “[Bis(aminomethyl)dimethylsilane]tetrachloroplatinum(IV), CHEMBL2146190”, 38.2 µM; that for CISPLATIN, CHEMBL11359, 7.1 µM.
The result for “[Bis(aminomethyl)diethylsilane]tetrachloroplatinum(IV), CHEMBL2146203” reads 31.6 µM; that for “mu-(1,7-nanodiamine-N,N')bis-(cis-aminedichloroplatimum (II)), CHEMBL2146215”, > 100 µM.
The result for “[Bis(aminomethyl)dimethylsilane]dichloroplatinum (II), CHEMBL2146201” reads > 100 µM; that for “[Bis(aminomethyl)pentamethylenesilane]tetrachloropaltinum(IV), CHEMBL2146204”, 56.1 µM.
As for “cis-Bis[[(trimethylsilyl)methyl]amino]tetrachloroplatinum(IV), CHEMBL2146191”, the GI50 stood at 4.68 µM.
